Reference: PubChem BioAssay (NCI)
This is part of a sample that, as a whole, favours compounds with a hit. Of some 79,000 tested, about 15% had one in any assay. Unmarked numbers belong to inactive results. Calls of active or inactive are those of the source. No stated cut-off is given here; in the data, active means growth inhibition above about 70%; inactive means the rest.

Legend:
[1] = NCI Yeast Anticancer Drug Screen. Data for the rad52 strain (AID 147);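 further: 0% = growth of vehicle-treated control cultures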; settings: S. cerevisiae rad52 mutant growth inhibition, hits give high values
Procedure, shortened: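 DNA repair-defective yeast; compound exposure; growth scored against vehicle controls.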

[2] = NCI Yeast Anticancer Drug Screen. Data for the wt1 strain (AID 149);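 further: 0% = growth of vehicle-treated wt1 cultures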; settings: S. cerevisiae wt1 strain (SPY 50644) growth inhibition, hits give high values
Procedure, shortened: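 Growth inhibition read against vehicle controls after compound exposure of the wt1 yeast strain.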

[3] = NCI Yeast Anticancer Drug Screen. Data for the rad50EPP+ strain (AID 151);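 further: 0% = growth of vehicle-treated control cultures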; settings: S. cerevisiae rad50 mutant strain, hits give high values
Procedure, shortened: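 rad50EPP+ yeast treated with test compounds. Readout: growth vs vehicle control.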

[4] = NCI Yeast Anticancer Drug Screen. Data for the mgt1 strain (AID 153); settings: S. cerevisiae mgt1 mutant growth inhibition, hits give high values
Procedure, shortened: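 Growth inhibition relative to vehicle controls was scored for the mgt1 yeast strain after compound exposure.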

[5] = NCI Yeast Anticancer Drug Screen. Data for the rad50 strain (AID 155);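 further: 0% = growth of vehicle-only cultures of the same strain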; settings: S. cerevisiae rad50 strain growth inhibition, hits give high values
Procedure, shortened: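 Readout: growth inhibition relative to vehicle-treated cultures. Compound exposure was carried out in a genetically defined yeast strain deficient in DNA damage repair.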

[6] = NCI Yeast Anticancer Drug Screen. Data for the mec2-1 strain (AID 157); settings: S. cerevisiae mec2-1 strain, hits give high values
Procedure, shortened: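 Growth inhibition is read against vehicle-treated controls after compound exposure of the mec2-1 yeast strain, which is defective in DNA damage repair or cell cycle control.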

[7] = NCI Yeast Anticancer Drug Screen. Data for the rad14 strain (AID 159);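 further: 0% = growth of vehicle-treated control cultures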; settings: S. cerevisiae rad14 strain growth inhibition, hits give high values
Procedure, shortened: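 Growth inhibition vs vehicle controls; genetically altered yeast strain (DNA damage repair defect) treated with test compounds.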

[8] = NCI Yeast Anticancer Drug Screen. Data for the sgs1 mgt1 strain (AID 161);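 further: 0% = growth of cultures given vehicle only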; settings: S. cerevisiae sgs1 mgt1 strain, hits give high values
Procedure, shortened: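 Percent growth inhibition was derived by comparing compound-exposed mutant yeast with vehicle-exposed cultures. The strain carries alterations in DNA damage repair.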

[9] = NCI Yeast Anticancer Drug Screen. Data for the CLN2oe strain (AID 163);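 further: 0% = growth of vehicle-only control cultures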; settings: S. cerevisiae CLN2oe strain, hits give high values
Procedure, shortened: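 Compound-treated yeast; growth vs vehicle ctrl = % inhibition. Genetically altered strain (cell-cycle control).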

[10] = NCI Yeast Anticancer Drug Screen. Data for the cln2 rad14 strain (AID 165);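 further: 0% = growth equal to vehicle treated cultures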; settings: S. cerevisiae cln2 rad14 strain, hits give high values
Procedure, shortened: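 Growth inhibition, relative to vehicle-treated controls, is the read-out. The test organism is a yeast strain with defined genetic alterations, cln2 rad14.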

[11] = NCI Yeast Anticancer Drug Screen. Data for the bub3 strain (AID 167); settings: S. cerevisiae bub3 mutant strain, hits give high values
Procedure, shortened: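 Readout: yeast growth inhibition, expressed relative to vehicle-only wells. The test organism is a mutant strain from a panel with lesions in DNA repair or checkpoint genes.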

[12] = NCI Yeast Anticancer Drug Screen. Data for the wt2 strain (AID 169);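 further: 0% = growth of vehicle-treated yeast cultures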; settings: S. cerevisiae wt2 strain growth inhibition, hits give high values
Procedure, shortened: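 Compound exposure of yeast; growth compared with vehicle controls; inhibition reported.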

[13] = NCI Yeast Anticancer Drug Screen. Data for the mlh1 strain (AID 171);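 further: 0% = growth of vehicle-treated control cultures of the same strain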; settings: S. cerevisiae mlh1 strain growth inhibition, hits give high values
Procedure, shortened: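 Compounds are applied to a genetically altered yeast strain, and its growth is compared with that of vehicle-treated cultures to give percent inhibition.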

[14] = NCI Yeast Anticancer Drug Screen. Data for the sgs1 strain (AID 173);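 further: 0% = growth of vehicle-only control cultures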; settings: S. cerevisiae sgs1 mutant, hits give high values
Procedure, shortened: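 Compounds applied to genetically altered yeast; growth compared with vehicle-treated cultures to give % inhibition.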

[15] = NCI Yeast Anticancer Drug Screen. Data for the mlh1 rad18 strain (AID 175); settings: S. cerevisiae mlh1 rad18 strain growth inhibition, hits give high values
Procedure, shortened: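 Cells of a genetically altered yeast strain, deficient in DNA damage repair, were treated with compound. Their growth was then compared with that of vehicle-treated cultures to give inhibition.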

[16] = NCI Yeast Anticancer Drug Screen. Data for the rad18 strain (AID 177); settings: S. cerevisiae rad18 mutant growth inhibition, hits give high values
Procedure, shortened: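 Compounds are applied to a repair-deficient yeast strain, and growth is compared with that of vehicle-treated cultures to give percent inhibition.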

[17] = at 5.0 µM (retest, dose inferred, filed as 0.5)
[18] = at 50.0 µM (retest, dose inferred, filed as 5.0)

## C[CH2][Sn]([CH2]C)([O]C(=O)C(OC(C)=O)c1ccccc1)[O]C(=O)C(OC(C)=O)c1ccccc1 (stereo unspecified)
[1]; at 1.2 µM
  growth inhibition: 3%
[1]; at 3.7 µM
  growth inhibition: 3%
[1]; at 11.0 µM
  growth inhibition: 15%
[1]; at 33.0 µM
  growth inhibition: 71% (active)
[1]; at 100.0 µM
  growth inhibition: 92% (active)
[2]; at 1.2 µM
  growth inhibition: 0%
[2]; at 3.7 µM
  growth inhibition: 0%
[2]; at 11.0 µM
  growth inhibition: 5%
[2]; at 33.0 µM
  growth inhibition: 47%
[2]; at 100.0 µM
  growth inhibition: 91% (active)
[3]; at 1.2 µM
  growth inhibition: 0%
[3]; at 3.7 µM
  growth inhibition: 2%
[3]; at 11.0 µM
  growth inhibition: 7%
[3]; at 33.0 µM
  growth inhibition: 9%
[3]; at 100.0 µM
  growth inhibition: 9%
[4]; at 1.2 µM
  growth inhibition: 0%
[4]; at 3.7 µM
  growth inhibition: 0%
[4]; at 11.0 µM
  growth inhibition: 4%
[4]; at 33.0 µM
  growth inhibition: 49%
[4]; at 100.0 µM
  growth inhibition: 93% (active)
[5]; at 1.2 µM
  growth inhibition: -4%
[5]; at 3.7 µM
  growth inhibition: 4%
[5]; [17]
  growth inhibition: 13%
[5]; at 11.0 µM
  growth inhibition: -2%
[5]; at 33.0 µM
  growth inhibition: 67%
[5]; [18]
  growth inhibition: 25%
[5]; at 50.0 µM
  growth inhibition: 37.7%
[5]; at 100.0 µM
  growth inhibition: 91% (active)
[6]; at 1.2 µM
  growth inhibition: 1%
[6]; at 3.7 µM
  growth inhibition: 5%
[6]; [17]
  growth inhibition: -13%
[6]; at 11.0 µM
  growth inhibition: 14%
[6]; at 33.0 µM
  growth inhibition: 65%
[6]; [18]
  growth inhibition: 6%
[6]; at 50.0 µM
  growth inhibition: 35.1%
[6]; at 100.0 µM
  growth inhibition: 91% (active)
[7]; at 1.2 µM
  growth inhibition: -2%
[7]; at 3.7 µM
  growth inhibition: -3%
[7]; at 11.0 µM
  growth inhibition: 2%
[7]; at 33.0 µM
  growth inhibition: 14%
[7]; at 100.0 µM
  growth inhibition: 57%
[8]; [17]
  growth inhibition: 7%
[8]; [18]
  growth inhibition: 10%
[8]; at 50.0 µM
  growth inhibition: 20.5%
[9]; at 1.2 µM
  growth inhibition: -15%
[9]; at 3.7 µM
  growth inhibition: -3%
[9]; at 11.0 µM
  growth inhibition: 4%
[9]; at 33.0 µM
  growth inhibition: 47%
[9]; at 100.0 µM
  growth inhibition: 90% (active)
[10]; [17]
  growth inhibition: 8%
[10]; [18]
  growth inhibition: 44%
[10]; at 50.0 µM
  growth inhibition: -23.2%
[11]; at 1.2 µM
  growth inhibition: 1%
[11]; at 3.7 µM
  growth inhibition: 4%
[11]; [17]
  growth inhibition: -13%
[11]; at 11.0 µM
  growth inhibition: 12%
[11]; at 33.0 µM
  growth inhibition: 53%
[11]; [18]
  growth inhibition: 54%
[11]; at 50.0 µM
  growth inhibition: 54.4%
[11]; at 100.0 µM
  growth inhibition: 88% (active)
[12]; at 1.2 µM
  growth inhibition: -1%
[12]; at 3.7 µM
  growth inhibition: -2%
[12]; at 11.0 µM
  growth inhibition: 1%
[12]; at 33.0 µM
  growth inhibition: 57%
[12]; at 100.0 µM
  growth inhibition: 93% (active)
[13]; at 1.2 µM
  growth inhibition: 1%
[13]; at 3.7 µM
  growth inhibition: 0%
[13]; at 11.0 µM
  growth inhibition: 4%
[13]; at 33.0 µM
  growth inhibition: 47%
[13]; at 100.0 µM
  growth inhibition: 93% (active)
[14]; at 1.2 µM
  growth inhibition: -1%
[14]; at 3.7 µM
  growth inhibition: 4%
[14]; at 11.0 µM
  growth inhibition: 15%
[14]; at 33.0 µM
  growth inhibition: 78% (active)
[14]; at 100.0 µM
  growth inhibition: 94% (active)
[15]; [17]
  growth inhibition: 2%
[15]; [18]
  growth inhibition: 10%
[15]; at 50.0 µM
  growth inhibition: 18.4%
[16]; at 1.2 µM
  growth inhibition: 4%
[16]; at 3.7 µM
  growth inhibition: 16%
[16]; at 11.0 µM
  growth inhibition: 37%
[16]; at 33.0 µM
  growth inhibition: 77% (active)
[16]; at 100.0 µM
  growth inhibition: 92% (active)

## CC(=O)Nc1ccc(/C=C(\C#N)c2ccc(C)cc2)cc1
[1]; at 1.2 µM
  growth inhibition: -10%
[1]; at 3.7 µM
  growth inhibition: 0%
[1]; at 11.0 µM
  growth inhibition: -5%
[1]; at 33.0 µM
  growth inhibition: -2%
[1]; at 100.0 µM
  growth inhibition: 1%
[2]; at 1.2 µM
  growth inhibition: 0%
[2]; at 3.7 µM
  growth inhibition: -2%
[2]; at 11.0 µM
  growth inhibition: -6%
[2]; at 33.0 µM
  growth inhibition: -6%
[2]; at 100.0 µM
  growth inhibition: 1%
[3]; at 1.2 µM
  growth inhibition: -11%
[3]; at 3.7 µM
  growth inhibition: -20%
[3]; at 11.0 µM
  growth inhibition: -18%
[3]; at 33.0 µM
  growth inhibition: -8%
[3]; at 100.0 µM
  growth inhibition: -5%
[4]; at 1.2 µM
  growth inhibition: -6%
[4]; at 3.7 µM
  growth inhibition: -16%
[4]; at 11.0 µM
  growth inhibition: -17%
[4]; at 33.0 µM
  growth inhibition: -10%
[4]; at 100.0 µM
  growth inhibition: -13%
[5]; at 1.2 µM
  growth inhibition: -25%
[5]; at 3.7 µM
  growth inhibition: -23%
[5]; [17]
  growth inhibition: 30%
[5]; at 11.0 µM
  growth inhibition: -23%
[5]; at 33.0 µM
  growth inhibition: -13%
[5]; [18]
  growth inhibition: 93% (active)
[5]; at 50.0 µM
  growth inhibition: 28.4%
[5]; at 100.0 µM
  growth inhibition: -1%
[6]; at 1.2 µM
  growth inhibition: -16%
[6]; at 3.7 µM
  growth inhibition: -23%
[6]; [17]
  growth inhibition: 40%
[6]; at 11.0 µM
  growth inhibition: -22%
[6]; at 33.0 µM
  growth inhibition: -33%
[6]; [18]
  growth inhibition: 95% (active)
[6]; at 50.0 µM
  growth inhibition: 18.7%
[6]; at 100.0 µM
  growth inhibition: -30%
[7]; at 1.2 µM
  growth inhibition: 1%
[7]; at 3.7 µM
  growth inhibition: -9%
[7]; at 11.0 µM
  growth inhibition: -5%
[7]; at 33.0 µM
  growth inhibition: 4%
[7]; at 100.0 µM
  growth inhibition: 1%
[8]; [17]
  growth inhibition: -12%
[8]; [18]
  growth inhibition: 45%
[8]; at 50.0 µM
  growth inhibition: 24.6%
[9]; at 1.2 µM
  growth inhibition: -3%
[9]; at 3.7 µM
  growth inhibition: -1%
[9]; at 11.0 µM
  growth inhibition: -3%
[9]; at 33.0 µM
  growth inhibition: 8%
[9]; at 100.0 µM
  growth inhibition: 20%
[10]; [17]
  growth inhibition: 63%
[10]; [18]
  growth inhibition: 2%
[10]; at 50.0 µM
  growth inhibition: 19.2%
[11]; at 1.2 µM
  growth inhibition: -27%
[11]; at 3.7 µM
  growth inhibition: -21%
[11]; [17]
  growth inhibition: -11%
[11]; at 11.0 µM
  growth inhibition: -12%
[11]; at 33.0 µM
  growth inhibition: 7%
[11]; [18]
  growth inhibition: 39%
[11]; at 50.0 µM
  growth inhibition: 63.7%
[11]; at 100.0 µM
  growth inhibition: -16%
[12]; at 1.2 µM
  growth inhibition: -1%
[12]; at 3.7 µM
  growth inhibition: 9%
[12]; at 11.0 µM
  growth inhibition: 6%
[12]; at 33.0 µM
  growth inhibition: 5%
[12]; at 100.0 µM
  growth inhibition: 0%
[13]; at 1.2 µM
  growth inhibition: -20%
[13]; at 3.7 µM
  growth inhibition: -21%
[13]; at 11.0 µM
  growth inhibition: -18%
[13]; at 33.0 µM
  growth inhibition: -6%
[13]; at 100.0 µM
  growth inhibition: -10%
[14]; at 1.2 µM
  growth inhibition: -21%
[14]; at 3.7 µM
  growth inhibition: -19%
[14]; at 11.0 µM
  growth inhibition: -23%
[14]; at 33.0 µM
  growth inhibition: -13%
[14]; at 100.0 µM
  growth inhibition: -17%
[15]; [17]
  growth inhibition: 34%
[15]; [18]
  growth inhibition: 97% (active)
[15]; at 50.0 µM
  growth inhibition: 24.6%
[16]; at 1.2 µM
  growth inhibition: -18%
[16]; at 3.7 µM
  growth inhibition: -9%
[16]; at 11.0 µM
  growth inhibition: -17%
[16]; at 33.0 µM
  growth inhibition: -3%
[16]; at 100.0 µM
  growth inhibition: -16%
